Only some compounds are listed: those with a hit (about 1.5% of all), similar ones and a draw of the others.
IL-2 act – activates IL-2 in a cell-based reporter assay. activation, % (series mostly up to about 46 µM). 0.065% of 360,000 active. AID 652025. IL-2 activation reporter assay, cell-based qHTS; stimulated with anti-CD3/CD4/CD28 beads; in transgenic mouse T cells; in the data active = activation above about 50%; inconclusive = mostly about 30% to 49%; note: 0% is about no effect
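Unstimulated transgenic mouse T cells, 750 per well, received compound and, after 60 minutes, anti-CD3/anti-CD4 bead plus anti-CD28 stimulation. EGFP and DsRed were quantified after 18 hours.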
Nrf2 activator – activates Nrf2 signaling | AREc32 ARE-luciferase reporter (MCF7-derived line), luminescence, 24 h | Potency, µM (highest dose often 46.1 µM), for inactives: at the top dose activation, most hits filed as activators | 0.31% of 410,000 active | AID 624171; note: potency is the fitted concentration of half-maximal effect; % of control where 0% means no effect; nearly all actives have a fitted effect of over 65% in size
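Nrf2 activation is followed as ARE-luciferase induction in the AREc32 line after one day of compound treatment; luminescence is read with Steady-Glo.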
uPA generation – cell surface uPA generation inhibition. 0.31% of 330,000 active. cell surface uPA generation assay, qHTS. Potency, µM (top dose mostly 38.3 µM), without a hit: top-dose activity change, negative = inhibition, actives largely listed as inhibitors. AID 540303; active = well fitted inhibition curve with a large enough effect; inconclusive = small, poorly fitted or top-dose-only effect; inactive = no such curve, though single readings can be large or run the other way; tested in mouse RAW 264.7 cells; note: potency is the fitted concentration of half-maximal effect; % is set by controls: 0 for no effect and ±100 for the full control effect; nearly all actives have a fitted effect of over 55% in size
Integrin act MD – integrin-mediated muscular dystrophy alleviation activation | alpha7betagal myoblasts, beta-gal FDG fluorescence, 48 h | Potency, µM (doses to about 38.3 µM), for the others: at the highest dose activation, hits mostly activators | 0.064% of 350,000 active | AID 624291;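 note: potency is the fitted concentration of half-maximal effect; 100% = response of the positive control SU9516; nearly all actives have a fitted effect of over 60% in size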
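Alpha7betagal+/- myoblasts (passage 13) were plated 16-24 hr, then exposed to compounds (1:260 dilution of DMSO stock) for 48 hours at 37C. After MPER lysis, β-galactosidase reporter activity was read as FDG fluorescence (ex 480/em 540) after 30 minutes.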
ALOX12 inh – inhibitors of human 12S-lipoxygenase ALOX12; AID 1671190; P18054; purified 12hLO, xylenol orange hydroperoxide absorbance; 1.1% of 580,000 active; Potency, µM (titrated, usually from 108 µM), for the others: at the top dose activity change, negative = inhibition, most hits filed as inhibitors; note: potency is the fitted concentration of half-maximal effect; % is set by controls: 0 for no effect and ±100 for the full control effect
Target sequence (P18054 whole entry, looked up): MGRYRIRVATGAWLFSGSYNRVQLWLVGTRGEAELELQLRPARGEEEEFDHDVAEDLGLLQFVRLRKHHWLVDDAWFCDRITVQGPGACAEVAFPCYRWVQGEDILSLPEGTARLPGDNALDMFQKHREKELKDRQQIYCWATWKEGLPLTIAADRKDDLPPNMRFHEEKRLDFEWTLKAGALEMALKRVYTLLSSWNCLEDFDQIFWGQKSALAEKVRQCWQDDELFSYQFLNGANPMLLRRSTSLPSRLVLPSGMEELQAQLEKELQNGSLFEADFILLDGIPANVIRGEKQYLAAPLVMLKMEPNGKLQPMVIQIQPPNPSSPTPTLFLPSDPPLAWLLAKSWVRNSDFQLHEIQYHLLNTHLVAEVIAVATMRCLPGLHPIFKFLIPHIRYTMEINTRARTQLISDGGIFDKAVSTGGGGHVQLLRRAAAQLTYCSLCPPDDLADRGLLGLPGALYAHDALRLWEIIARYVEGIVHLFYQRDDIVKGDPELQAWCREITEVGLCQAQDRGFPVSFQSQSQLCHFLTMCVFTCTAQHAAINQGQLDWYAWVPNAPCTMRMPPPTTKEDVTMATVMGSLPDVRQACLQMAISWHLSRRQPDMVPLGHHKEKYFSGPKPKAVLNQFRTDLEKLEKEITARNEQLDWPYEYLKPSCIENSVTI
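Purified human 12hLO (150 nM final) in 25 mM Hepes, 0.01% Triton X-100, pH 7.0 was preincubated 15 min at room temperature with compound. Then 40 uM arachidonic acid was added, 30 min. Hydroperoxide was read by Fe-XO absorbance ratio 573/405 nm.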
* hit, by the source's call; ? = inconclusive; . = no result given; [ ] = dose if it differs, or a comment. Unless noted, calls come from the whole dose curve; as a rule, active = well fitted curve in the direction sought with a large enough effect; inconclusive = small, poorly fitted or top-dose-only effect, or another doubt; inactive = no such curve, though single readings can be large; an effect the other way counts as inactive or inconclusive.

SMILES	IL-2 act	Nrf2 activator	uPA generation	Integrin act MD	ALOX12 inh
CC(C)c1ccc(CCNC(=S)Nc2ccc(Cl)cc2Cl)cc1	.	.	.	.	14.1µM*
CCOc1ccc(C2C(C(=O)c3ccc(C)o3)=C(O)C(=O)N2c2cc(C)on2)cc1OC (configuration not stated)	-0.3	0.3%	-1.9%	7.2%	25.1µM*
Cc1cccc(OCCn2c(=S)[nH]c3ccccc32)c1	0.0	3.0%	2.0%	-33.0%	?
O=C(CSc1nc2ccccc2s1)Nc1cc(S(=O)(=O)N2CCOCC2)ccc1O	-1.5	4.8%	11.2%	-10.8%	22.4µM*
CCOc1cccc(CN2CC(c3nc(Cc4cccnc4)no3)C2)c1	.	.	.	.	8.9%
Cn1c(=O)[nH]c(=O)c2c1[nH]c(=S)n2CCCc1ccccc1	-3.9	-0.3%	3.3%	13.8%	?
O=C(c1ccccc1F)N1CCc2nc(C3CC3)nc(-c3ccc(Cl)cc3)c2CC1	.	.	.	.	19.9%
C[C@@H](NC(=O)/C(C#N)=C/c1ccc(O)c(O)c1)c1ccccc1	0.0	8.1%	?	.	?
Oc1cc(NCc2ccc(F)cc2)cc2cccnc12	-2.2	-2.9%	?	.	?
COc1cc2c(cc1OC)C(C)N(C(=O)c1ccc(F)cc1F)CC2 (configuration not stated)	.	.	.	.	10.3%
O=C(Oc1cc(-c2ccccc2)no1)c1ccc(Cl)cc1	-1.9	-0.3%	2.7%	16.3%	31.6µM*
Cc1cc(SCC(=O)c2ccc(O)c(O)c2)n2nc(C)c(-c3ccccc3)c2n1	-2.6	-0.5%	-11.0%	-15.7%	39.8µM*
Cc1ccc(OCc2n[nH]c(=S)n2Cc2ccccc2)cc1	-1.0	-0.4%	-1.2%	-7.6%	-21.7%
O=C(CCn1cnc(-c2ccccc2)c1-c1ccccc1)N/N=C/c1ccc(O)cc1	-0.7	-1.8%	?	-28.8%	1.8%
Oc1ccc2ccccc2c1CNc1ccc(Br)cc1	-3.7	?	-17.2%	-4.8%	3.55µM*
CCCc1noc(-c2ccn3c(CNC(=O)c4ccc(C)c(F)c4)nnc3c2)n1	.	.	.	.	50.1µM*
Cc1ccc(O)c(NC(=O)CSc2n[nH]c(C)c2[N+](=O)[O-])c1	-0.6	11.2µM*	-13.3%	-24.7%	-22.1%
Cc1ccc(NNC(=S)Nc2ccc(C(C)C)cc2)c(C)c1	-0.7	4.9%	-1.9%	-27.1%	35.5µM*
COc1ccc(N2CCN(C(=O)[C@H]3CCC[C@H]3NC(=O)c3cnc(C)cn3)CC2)cc1	.	.	.	.	5.5%
CCOC1=CC2=C(C(=O)C(Cl)=CC2=O)[C@@H]2CN(S(=O)(=O)c3ccc(C)cc3)[C@@H](c3ccccc3)[C@H]12	-0.7	?	.	.	0.891µM*
COc1ccccc1NC(=O)c1ccc([N+](=O)[O-])o1	1.0	15.3%	10µM*	-59.0%	?
O=C(Nc1ccc2[nH]c3c(c2c1)CCCC3)c1ccco1	-0.3	12.6µM*	-6.2%	5.0%	-1.3%
O=C(Nc1ccc(-c2nc3cc(Cl)ccc3o2)cc1)c1cc(Br)ccc1Cl	.	3.7%	.	.	2.8%
CCOc1ccccc1NC(=O)N1CCCN(S(=O)(=O)c2ccccc2)CCC(=O)NCC1	.	.	.	.	-2.0%
Cc1ccc(C(=O)Nc2nc(-c3ccco3)c(-c3ccco3)s2)o1	2.1	1.26µM*	-3.8%	-13.0%	?
SMILES	IL-2 act	Nrf2 activator	uPA generation	Integrin act MD	ALOX12 inh
Cc1occc1C(=O)NC1CCCN(Cc2ccc(Cl)cc2)C1 (configuration not stated)	-2.8	2.2%	-14.0%	-35.6%	?
CCCCC[C@@H]1C=C(C(=O)O)[C@H](c2ccc(F)cc2)N1S(=O)(=O)c1ccc(C)cc1	-0.5	-0.9%	-9.5%	-12.4%	44.7µM*
Cc1nc2cccnc2n1CC1CCCN(C(=O)Nc2ccccc2Cl)C1 (configuration not stated)	.	.	.	.	1.9%
O=c1cc(-c2cccs2)oc2ccc(Cl)cc12	-0.8	11.2µM*	.	-12.4%	-1.0%
O=C(NC1(C(F)(F)F)C(=O)Nc2c1c(=O)[nH]c(=O)n2-c1ccccc1)c1ccccc1 (configuration not stated)	.	0.0%	.	.	?
O=C(O)c1cccc(N/N=C/c2ccc(F)c(F)c2)c1	0.2	-0.1%	4.2%	0.0%	?
CCC(c1cccs1)N1C(=O)[C@H]2CN(S(=O)(=O)c3cccc(Cl)c3)C[C@H]2C1=O (some centres not stated)	.	.	.	.	31.6µM*
COC(=O)C1=C(O)/C(=C\c2ccc(CNS(=O)(=O)c3ccc(Cl)cc3)o2)N=C1C	1.5	-0.1%	1.6%	11.1%	50.1µM*
CONC(=O)c1ccc(C(=O)OC)cc1	.	.	.	.	-0.4%
CC1CCN(c2ccc(NC(=O)c3ccc([N+](=O)[O-])o3)cc2)CC1	-1.7	?	3.16µM*	-46.2%	?
Cc1cc(C(=O)N2C[C@@H](COCC3CC3)[C@H](c3ccncc3)C2)on1	.	.	.	.	15.0%
CCCCc1nc2cc(C(=O)NCCNc3nc(C)cc(=O)[nH]3)ccc2o1	.	.	.	.	12.0%
Cc1ccc(CN2C(=O)C(=O)c3cc(C)ccc32)cc1	-0.2	7.7%	?	-31.6%	-18.7%
CN(C)c1ccc(/C=C(\C#N)C(=O)Nc2nc3c(s2)CCN(Cc2ccccc2)C3)cc1	59.2*	2.7%	1.1%	-6.0%	-2.6%
CCN1C(=O)[C@@H]2[C@@H]3CN(S(=O)(=O)c4ccc(C)cc4)[C@@H](c4ccccc4)[C@@H]3C(=O)C[C@@H]2C1=O	0.0	0.2%	.	.	?
CC[n+]1ccccc1/C=C/Nc1ccccc1	-0.1	0.4%	-1.8%	?	?
Cc1ccc(C2(c3ccc(O)cc3)CCCCC2)cc1	.	.	.	.	-86.4%
CCSc1oc(-c2ccccc2)nc1S(=O)(=O)c1ccc(F)cc1	.	.	.	.	10µM*
CC1CCN(c2ccc(-c3cccs3)nn2)CC1	-2.9	0.6%	0.891µM*	4.8%	-5.0%
O=C1Nc2ccccc2O[C@H]2C[C@@H]1N(Cc1ccc(C(F)(F)F)cc1)C2	.	.	.	.	57.6%[176 µM]
O=C(c1cc(-c2ccccc2)nc2ccccc12)N1CCN(c2ncccn2)CC1	.	.	.	.	-9.1%
O=C1COc2ccc(OCc3ccccc3)nc2CN1CCOc1ccccc1	.	.	.	.	11.2µM*
CC(/C=C1\SC(=S)N(c2ccc(C(=O)O)cc2)C1=O)=C\c1ccccc1	1.2	-0.8%	-2.2%	37.4%	35.5µM*

Screening results (PubChem)
